# High-throughput results from PubChem BioAssay.
# This is a sample that favours compounds with a hit; in the whole collection about 2% have one here.
# GALR2 agonist – GALR2 receptor agonists, primary screen, cell-based. Galanin receptor type 2 (Homo sapiens), O43603. GALR2-expressing cells, agonist activation read-out. activation, % (concentration not given with the values). 140,000 compounds, 0.48% hits; in the data active = activation above about 5%, passing the limit was not always enough
# Target sequence (O43603 whole entry, looked up): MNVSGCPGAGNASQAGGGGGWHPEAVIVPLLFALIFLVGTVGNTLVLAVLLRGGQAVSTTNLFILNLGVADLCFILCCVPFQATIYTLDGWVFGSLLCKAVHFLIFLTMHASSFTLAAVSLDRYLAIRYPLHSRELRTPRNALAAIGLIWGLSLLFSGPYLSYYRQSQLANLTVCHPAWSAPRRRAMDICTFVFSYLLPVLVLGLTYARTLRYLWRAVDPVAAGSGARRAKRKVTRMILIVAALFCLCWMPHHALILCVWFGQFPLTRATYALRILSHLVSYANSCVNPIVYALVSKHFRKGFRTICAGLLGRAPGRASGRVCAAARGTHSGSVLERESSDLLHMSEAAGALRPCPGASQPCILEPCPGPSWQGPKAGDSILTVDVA
# PLAP act – PLAP enzyme activators, biochemical, luminescence, HTS. 96,000 compounds, 1.2% hits. AID 696, 2007. purified PLAP enzyme, luminescent substrate read-out; stronger effect = higher value. activation fold at 20 µM. Alkaline phosphatase, placental type (Homo sapiens), P05187; in the data active = activation fold above about 2
# S1P2 antag – human S1P2 receptor antagonists, primary screen, cell-based; 97,000 compounds, 0.21% hits; inhibition, % at 5 µM; cell-based S1P2 antagonist assay, inhibition at 5 uM; Sphingosine 1-phosphate receptor 2 (Homo sapiens), O95136; in the data active = inhibition above about 45%;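 also: CRE beta-lactamase reporter cells expressing human S1P2 stimulated with S1P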
# GALR2 antag – GALR2 antagonists in receptor-expressing cells, primary screen | antagonist mode | 140,000 compounds, 0.39% hits | Galanin receptor type 2 (Homo sapiens), O43603 | AID 828, 2007 | inhibition, % at 4 µM; in the data active = inhibition above about 27%;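 also: cells stimulated with galanin 1-16 at roughly its EC80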
# S1P2 ag – S1P2 receptor agonists, primary screen, cell-based | activation, % at 4.5 µM | Sphingosine 1-phosphate receptor 2 (Homo sapiens), O95136 | S1P2-expressing cell line, agonist reporter read-out | 97,000 compounds, 0.46% hits; in the data active = activation above about 16%
# GALR2 ag confirm – GALR2 agonists, retest of hits, confirmation, cell-based; shares compounds with GALR2 agonist; GALR2-expressing cells, agonist activation; activation, % at 5.6 µM; 460 compounds, 10% hits; AID 864, 2007; in the data active = activation above about 8.4%
# BLA act counter – activators of NFAT-driven beta-lactamase reporter, confirmation, counter-screen for GALR2 agonist project, CHO NFAT-bla cells, FRET readout. shares compounds with GALR2 agonist. beta-lactamase FRET activation. activation, % at 5.6 µM. 460 compounds, 10% hits. AID 865, 2007;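 active = activation above the screen-wide mean activation plus 3 SD, cut at about 8% in these data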
# Numbers stand for hits; – = inactive; · = no result shown.
SMILES,GALR2 agonist,PLAP act,S1P2 antag,GALR2 antag,S1P2 ag,GALR2 ag confirm,BLA act counter
CC(=O)NCN1CCN(CNC(C)=O)CC1,–,–,–,–,–,–,–
COc1ccccc1-c1cc(C(F)(F)F)nc(S(=O)(=O)CCCC(=O)N2CCOCC2)n1,–,–,–,–,–,–,–
Cc1cc(NC(NC(=O)c2ccco2)(C(F)(F)F)C(F)(F)F)no1,–,–,–,–,–,–,–
COc1ccc2ccccc2c1/C=N/NC(=O)c1sc(N)c(C#N)c1C,11.6,·,·,–,·,–,–
CCOc1ncccc1C(=O)OCC(=O)Nc1ccc(-c2nc3ccc(C)cc3s2)cc1,10.9,·,·,–,·,–,–
Cn1c(SCC(=O)Nc2ccc(NC(=O)c3cccs3)cc2)nnc1-c1ccncc1,–,·,–,–,–,·,·
Cc1cc(C)cc(-n2c(SCC(=O)Nc3cccc(S(=O)(=O)NC4=NCCCCC4)c3)nc3ccccc3c2=O)c1,–,·,·,–,·,·,·
COC(=O)c1sccc1NC(=O)CN(C)NS(=O)(=O)c1ccc(F)cc1,–,–,–,–,–,–,–
CCCCn1c(SCC(=O)c2cc(OC)ccc2OC)nc2cc(S(N)(=O)=O)ccc21,68.3,–,·,–,·,–,–
Cc1cc(/C=N/NC(=O)Cn2c3ccccc3c(=O)c3ccccc32)c(C)n1-c1ccccc1,–,–,–,–,–,–,–
CC(Cc1ccccc1)C(=O)NCc1ccncc1 (configuration not stated),–,·,·,–,·,·,·
Cc1ccc(-n2c(COc3c(C)cccc3C)nnc2SCC(=O)Nc2nccs2)cc1,64.5,–,–,–,–,–,–
CN1CCN(C(=S)NC(=O)/C=C/c2cccc3ccccc23)CC1,21.9,–,–,–,–,–,–
CCOc1ccc(Nc2nc(Cc3nnc(SCC(=O)c4ccc(C)c(C)c4)o3)cs2)cc1,19.3,–,–,–,–,–,–
O=C(/C=C/c1ccco1)Nc1cc(Cl)ccc1C(=O)O,12.0,·,·,–,·,–,–
CCOC(=O)N1CCN(C(=O)c2ccccc2NC(=O)c2ccc(F)cc2)CC1,–,·,·,–,·,·,·
O=C(O)c1c[nH]ccc1=O,11.7,–,–,–,–,–,–
O=C(CC12CC3CC(CC(C3)C1)C2)Nc1cccc2ncccc12,23.2,–,–,–,–,–,–
COc1ccc(N(CC(=O)NCc2cccs2)S(=O)(=O)c2c(C)nn(C)c2C)cc1,17.2,–,–,–,–,–,–
CC(Cc1cccs1)NC(=O)Nc1cccc(Cl)c1 (configuration not stated),–,–,–,–,–,·,·
C/C(N)=C(/C#N)C(=O)COC(=O)CCC1CCCC1,–,–,–,–,–,·,·
O=C(NC1CCCCC1)C(c1ccc(Cl)cc1)N1CCC2(CC1)OCCO2 (configuration not stated),10.8,–,–,–,–,–,–
CC(C)CNS(=O)(=O)c1ccc(CCC(=O)Nc2ccc3c(c2)OCCO3)cc1,–,–,–,–,–,·,·
COc1ccccc1N1CCN(C(CNS(=O)(=O)c2ccccc2)c2cccnc2)CC1 (configuration not stated),–,–,–,–,–,–,–
CCC1Cc2c(nc3c4c(nc(N5CCOCC5)c(C#N)c24)NC(C)=N3)O1 (configuration not stated),–,·,–,–,–,·,·
SMILES,GALR2 agonist,PLAP act,S1P2 antag,GALR2 antag,S1P2 ag,GALR2 ag confirm,BLA act counter
O=[N+]([O-])c1ccccc1N/N=C/c1c[nH]c2ccccc12,–,–,–,–,–,·,·
O=C(CN1C(=O)NC2(CCc3ccccc32)C1=O)Nc1ccc(N2CCOCC2)cc1 (configuration not stated),–,–,–,–,–,·,·
Cn1c(=O)n(C)c2cc(NC(=O)CCl)ccc21,–,–,–,–,–,·,·
COc1ccc2c(c1)CCN=C2Cc1ccc(OC)c(OC)c1,–,·,·,–,·,·,·
C#CCNc1cc(C)nc2ncnn12,12.6,–,–,–,–,–,–
O=C(CCn1c(=S)[nH]c2cc3c(cc2c1=O)OCO3)N1CCc2ccccc2C1,–,–,–,–,–,·,·
COc1ccc2[nH]c(=O)c(CN(CCCN(C)C)C(=O)Nc3ccccc3)cc2c1,–,–,–,–,–,·,·
Cc1cc(C)c(NC(=O)CCCC(=O)O)c(Cl)c1,13.3,–,–,–,–,–,–
O=C(N/N=C\c1cccc(Cl)c1)c1n[nH]c2c1CCCC2,–,·,·,–,·,·,·
CCOC(=O)c1sc(=S)n(-c2cccc(C(F)(F)F)c2)c1SC,–,–,–,–,–,·,·
CCN(CC)CCCNc1nc2cc(OC)c(OC)cc2c2nc(-c3cccnc3)nn12,–,–,–,–,–,·,·
Cc1ccc(S(=O)(=O)N2CCN(C(=O)COc3ccc(NC(=O)c4ccco4)cc3)CC2)cc1,12.8,–,–,–,–,–,–
CCN(CC)C(c1ccc(F)cc1)c1nnnn1C1CCCCC1 (configuration not stated),9.8,–,–,–,–,–,–
CC(=O)N(c1ccccc1)c1ccc([N+](=O)[O-])cc1[N+](=O)[O-],–,·,·,–,·,·,·
O=C(Nc1cccc2ncccc12)C12CC3CC(CC(C3)C1)C2,–,–,–,–,–,·,·
CC(C)N1C(=O)S/C(=C/c2ccc3c(c2)n(C)c(=O)n3C)C1=O,96.9,–,–,–,–,–,–
COc1ccc2cc(-c3cc(C(=O)OCC(=O)NC4CCS(=O)(=O)C4)c4ccccc4n3)ccc2c1 (configuration not stated),11.0,·,·,–,·,14.0,25.1
COc1ccccc1NC(=O)c1ccc(NC(=O)COC(=O)C2(C)CC2(Cl)Cl)cc1 (configuration not stated),–,·,·,–,·,·,·
Cc1ccc(C(C(=O)NC2CCCCC2)N2CCC3(CC2)OCCO3)cc1 (configuration not stated),–,–,–,–,–,·,·
CCn1ncc(C2=NOC(C(=O)Nc3cccc(C(C)=O)c3)C2)c1C (configuration not stated),–,–,–,–,–,·,·
CCCCCOc1ccc(CSC(=N)N)cc1[N+](=O)[O-],–,–,–,–,–,·,·
NC(=O)C1CC(=O)N(c2ccc(OCC(=O)Nc3cccc(C(F)(F)F)c3)cc2)C1 (configuration not stated),–,–,–,–,–,–,–
CCN(CC)C(c1ccc(C)cc1)c1nnnn1C1CCCCC1 (configuration not stated),–,–,–,–,–,·,·
CC(Cc1ccccc1)C(=O)N[C@@H](CO)Cc1ccccc1 (some centres not stated),23.3,·,·,–,·,–,–
COCCN(C(=O)Cc1cccs1)C(C(=O)NCc1ccc(OC)cc1)c1ccccc1 (configuration not stated),–,–,–,–,–,·,·
CCN(CC)c1ccc2c(c1)oc(=O)c1c(Cl)cc(=O)oc12,20.1,–,–,–,–,–,11.5
CC(=O)CCn1c(=O)n(CCC(C)=O)c(=O)n(CCC(C)=O)c1=O,36.4,·,–,–,–,–,–
